Measurements taken from PubChem BioAssay (NCI).
This is part of a sample that, as a whole, favours compounds with a hit. Of some 79,000 tested, about 15% had one in any assay. Calls of active or inactive are those of the source. Cut-off read from the data, not from the text of the source: active = growth inhibition above about 70%; inactive = the rest.

Experiment: NCI Yeast Anticancer Drug Screen. Data for the rad50EPP+ strain (AID 151);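 note: 0% = growth of vehicle-treated control cultures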
Settings: S. cerevisiae rad50 mutant strain, hits give high values
Experimental: Growth inhibition of yeast strains with defined genetic alterations is measured as a screen for potential anti-cancer activity. Selected strains with alterations in DNA damage repair or cell cycle control were exposed to compounds and growth inhibition was measured relative to vehicle treated controls. The strain used in this assay is rad50EPP+

Measured: growth inhibition

O=[N+]([O-])[O][Sn]([O][Sn]([O][N+](=O)[O-])([c]1ccccc1)[c]1ccccc1)([c]1ccccc1)[c]1ccccc1
active: at 100.0 µM 99%
inactive: at 1.2 µM 8% | at 3.7 µM -2% | at 11.0 µM 0% | at 33.0 µM 20%

CCCCCCNCCCNc1c2cc(OC)ccc2nc2cccc([N+](=O)[O-])c12
active: at 100.0 µM 92%
inactive: at 1.2 µM 2% | at 3.7 µM 5% | at 11.0 µM 20% | at 33.0 µM 60%

CCOC(=O)C(Cc1c2ccccc2cc2ccccc12)(NC(C)=O)C(=O)OCC
inactive: at 1.2 µM 0% | at 3.7 µM 0% | at 11.0 µM 6% | at 33.0 µM 12% | at 100.0 µM 10%

O=[N+]([O-])c1ccc2[nH]c3c(-c4ccccc4)nccc3c2c1
active: at 33.0 µM 79% | at 100.0 µM 79%
inactive: at 1.2 µM 20% | at 3.7 µM 43% | at 11.0 µM 68%

Nc1ccc2c(c1)C(=O)c1c(F)cccc1-2
inactive: at 1.2 µM 5% | at 3.7 µM 21% | at 11.0 µM 53%
active: at 33.0 µM 86% | at 100.0 µM 97%

COc1cc([C@@H]2c3cc4c(cc3[C@@H](NC(=O)NO)[C@H]3COC(=O)[C@H]23)OCO4)cc(OC)c1O
inactive: at 1.2 µM -2% | at 3.7 µM 0% | at 11.0 µM 2% | at 33.0 µM 2% | at 100.0 µM 9%

NC(=S)N1N=C2c3ccccc3CC[C@H]2[C@@H]1c1ccc(Cl)cc1
inactive: at 1.2 µM -14% | at 3.7 µM -10% | at 11.0 µM -14% | at 33.0 µM 8% | at 100.0 µM 37%

O=[N+]([O-])c1ccc(C(c2c[nH]c3ccccc23)c2c[nH]c3ccccc23)cc1
inactive: at 1.2 µM 10% | at 3.7 µM 9% | at 11.0 µM 3% | at 33.0 µM 2% | at 100.0 µM -14%
